Screens from PubChem.
The full list was thinned out, with hits kept by preference.
PKA inh: inhibitors of human PKA kinase activity, primary screen, biochemical, ATP-depletion luminescence, Kemptide substrate; inhibition, % at 6 µM; hit rate 0.1% among 65,000; cAMP-dependent protein kinase catalytic subunit alpha (Homo sapiens), P17612; PKA Kemptide phosphorylation, Kinase-Glo ATP luminescence;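 active = inhibition above the screen-wide mean inhibition plus 3 SD, cut at about 21% in these data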
ROCK2 inh: inhibitors of human ROCK2 kinase, primary screen, biochemical, high-throughput, luminescence; Rho-associated protein kinase 2 (Homo sapiens), O75116; purified ROCK2, Kinase-Glo ATP depletion luminescence; inhibition, % at 6 µM; hit rate 0.35% among 60,000; AID 604, 2007;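 active = inhibition above the screen-wide mean inhibition plus 3 SD, cut at about 18% in these data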;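 also: plate controls were DMSO wells for no effect and Y-27632 control wells after no-enzyme background subtraction for full effect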
D1 mod: D1 CRE-luciferase signal change, two-sided – cell-based, HEK293 D1, dopamine EC30, D1 allosteric modulator project, primary screen; AID 641, 2007; B-score at 10 µM; hit rate 5.9% among 58,000; D(1A) dopamine receptor (Homo sapiens), P21728; dopamine EC30 potentiation; actives deviate in either direction;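 active = luminescence count or its row- and column-corrected plate score outside the 99.7% band of the plate's sample wells, on either side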
DAT uptake mod: changed hDAT dopamine uptake under cocaine IC80, either direction, primary screen, cocaine antagonist project, cell-based, LLC-PK1 hDAT, [14C]-dopamine uptake, MLSMR. Sodium-dependent dopamine transporter (Homo sapiens), Q01959. LLC-PK1 hDAT cells, [14C]-dopamine uptake with cocaine IC80; actives deviate in either direction. B-score at 10 µM. hit rate 1.3% among 110,000. AID 449768, 2010;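 active = Z score or B-score, a plate-position-corrected score, falls beyond the plate's 99.7% confidence bounds, in either direction; inactive = both scores lie inside the 99.7% bounds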;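 also: scored against the spread of the other compound wells on the same plate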
Target sequence (Q01959 whole entry, looked up): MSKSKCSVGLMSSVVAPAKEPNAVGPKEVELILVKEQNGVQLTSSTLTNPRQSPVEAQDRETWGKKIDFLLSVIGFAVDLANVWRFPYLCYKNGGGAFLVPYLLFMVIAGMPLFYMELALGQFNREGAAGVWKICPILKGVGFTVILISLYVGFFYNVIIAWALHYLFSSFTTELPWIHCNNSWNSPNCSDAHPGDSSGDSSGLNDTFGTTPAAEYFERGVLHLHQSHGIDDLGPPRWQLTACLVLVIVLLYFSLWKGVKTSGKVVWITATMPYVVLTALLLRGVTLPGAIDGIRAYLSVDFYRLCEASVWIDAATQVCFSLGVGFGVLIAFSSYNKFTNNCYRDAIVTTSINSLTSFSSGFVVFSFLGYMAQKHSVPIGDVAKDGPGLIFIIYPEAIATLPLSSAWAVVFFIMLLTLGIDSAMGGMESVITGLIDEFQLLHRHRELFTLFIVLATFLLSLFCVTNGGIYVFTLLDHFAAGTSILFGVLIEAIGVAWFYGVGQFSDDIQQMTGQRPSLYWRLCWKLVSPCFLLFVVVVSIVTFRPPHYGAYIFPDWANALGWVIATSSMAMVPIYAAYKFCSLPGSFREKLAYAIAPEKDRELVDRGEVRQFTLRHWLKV
JNK3 blocker: JNK3 kinase activity inhibitors, primary screen, biochemical, human, purified enzyme; Mitogen-activated protein kinase 10 (Homo sapiens), P53779; HTS; inhibition, % at 8 µM; hit rate 0.61% among 60,000; AID 746, 2007; in the data active = inhibition above about 17%;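 also: 0% = DMSO and 100% = reference inhibitor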
D1 mod confirm: D1 receptor positive allosteric modulators, retest, confirmation, cell-based, HEK293 D1, CRE-luciferase, duplicate; shares compounds with D1 mod; dopamine EC30 potentiation; hits give high values; luminescence at 10 µM; hit rate 88% among 2,200; AID 642, 2007;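 active = luminescence in either of two replicates above the same-plate mean plus 3 SD of the low-dose dopamine control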
D1 no dopamine: D1 receptor agonism without dopamine, confirmation, mechanism study for D1 allosteric modulator project, cell-based, HEK293 D1, CRE-luciferase, secondary assay 1 | shares compounds with D1 mod | luminescence, no dopamine; hits give high values | luminescence at 10 µM | hit rate 0.8% among 1,900; in the data active = luminescence above about 3900
Isoprot counter: alters isoproterenol CRE-luciferase response in HEK293 cells; shares compounds with D1 mod; HEK293 D1 CRE-luciferase, isoproterenol EC30 counter-screen; calls only at 10 µM; hit rate 63% among 2,200; AID 647;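 active = luminescence in either replicate above plate mean of wells with a partly effective reference agonist dose plus 3 SD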;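 also: isoproterenol raises cAMP through native beta-adrenoceptor Gs so signal bypasses D1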
Active calls of the source: *; i = inactive; . = not tested or not shown; + = active, no number.

SMILES	PKA inh	ROCK2 inh	D1 mod	DAT uptake mod	JNK3 blocker	D1 mod confirm	D1 no dopamine	Isoprot counter
CC(C)Nc1nc(NC(C)C)nc(N(C)C(N)=O)n1	8.9	4.1	7.72*	-0.102	6.5	17056*	1584	+
CCCCn1c(=NC(=O)c2ccco2)c(C(=O)OCC)cc2c(=O)n3ccccc3nc21	-2.2	.	5.57*	0.851	.	9240*	1496	i
c1csc(-c2nc3nc4ccccc4nc3n2Cc2ccc3c(c2)OCO3)c1	5.2	2.2	8.92*	1.37	5.8	10488*	1716	+
COc1ccccc1NC(=O)CSc1ccc2nnc(-c3cccnc3)n2n1	-4.0	1.4	2.5*	0.0861	1.6	8024	1728	i
C=C(C)CN1CCN(c2c(CCC#N)c(C)c(C#N)c3nc4ccccc4n23)CC1	1.1	0.8	5.38*	-0.485	-1.0	11364*	1768	+
CCOC(=O)c1c(N)c(C#N)c2n1CCCCC2	4.7	2.9	10.8*	0.0353	0.3	10284*	1420	+
CCOC(=O)c1sc(C)c2c1NC1(CCCCCC1)NC2=O	.	.	.	0.166	.	.	.	.
COc1ccc(OC)c(-c2csc3nnc(SCC(=O)Nc4ccc(NC(C)=O)cc4)n23)c1	11.5	3.4	-1.09	-0.159	7.3	.	.	.
CCCn1c(=O)[nH]c(=O)c2c1nc(-c1ccccc1)n2CCN1CCOCC1	.	.	.	-0.0872	.	.	.	.
CCOC(=O)Cn1c2ccccc2c2nc3ccccc3nc21	-5.2	8.5	4.77*	0.983	3.6	14192*	1640	i
O=C(Nc1ccc2c(c1)CCC2)c1cc(S(=O)(=O)N2CCN(c3ccccc3)CC2)ccc1Cl	.	.	.	0.591	.	.	.	.
Cc1ccc(N2CC(c3nc4ccccc4[nH]3)CC2=O)c(C)c1 (configuration not stated)	7.5	5.7	10.9*	0.155	4.9	6760	1648	i
N#Cc1c(N)nc2c(c1-c1cccnc1)CCCCC2	2.3	4.8	2.13	1.08	10.8	.	.	.
CCCCn1c(SCC(=O)NCc2ccco2)nc2ccccc2c1=O	.	.	.	0.249	.	.	.	.
CCN1CCN(c2cc(C)c3cc(NC(=O)c4cncc(Br)c4)ccc3n2)CC1	-3.5	.	-1.79	.	.	.	.	.
COc1ccc(C2(O)CCN(CCCCOc3ccccc3)CC2)cc1	4.0	3.0	-1.91	0.684	3.7	.	.	.
Cc1ccc(-c2noc(CSc3nnc(CCc4ccccc4)n3-c3ccccc3)n2)cc1	.	.	.	0.0986	.	.	.	.
CCOCCCn1c(=NC(=O)c2cccnc2)c(C(=O)OCC)cc2c(=O)n3ccccc3nc21	10.7	8.1	3.28*	0.377	4.3	10440*	1560	+
Cc1cccc(C2CC(c3ccc(F)cc3)Nc3nc(N)nn32)c1 (configuration not stated)	7.0	5.5	4.67*	0.0401	4.5	11784*	1444	i
COc1ccc(CN(C(=O)CSc2nnc(-c3c[nH]c4ccccc34)o2)c2ccc(F)cc2)cc1OC	.	.	.	-0.82	.	.	.	.
COc1ccc(CN(CCN(C)C)c2ccccn2)cc1	1.6	4.1	5.24*	0.0114	3.8	3680	1484	i
Cc1ccc(NC(=O)CN2C(=O)C3CCCCN3C(=O)c3ccccc32)cc1 (configuration not stated)	.	.	.	0.309	.	.	.	.
CCO[C@H]1OC(C(=O)NCc2nc3ccccc3[nH]2)=C[C@@H](c2ccc(Br)cc2)[C@@H]1CCCO	.	.	.	0.184	.	.	.	.
CCOC(=O)C(NCCCO)c1ccccc1 (configuration not stated)	3.8	-0.1	2.81*	-0.512	-3.1	7136	1552	i
